# Test results from PubChem BioAssay (EPA / NIEHS).
# Results filed as inconclusive are left out. A structure can be active in one record and inactive in another. Active and inactive are the calls of the source. How the source made its calls: active means hit-call score of the fitted dose curve at least 0.9, where 1 is the maximum; inconclusive means response in the unintended direction; inactive means score below 0.9.
# What was measured:
# [1] = TOX21_p53_BLA_p2_viability: Viability Assessment in the Tox21 HCT-116 p53 Agonism Beta-lactamase Assay, Phase 2 (AID 2283591);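 further: compound exposure lasted 16 h at 37 °C; actives lower the ATP signal meaning cytotoxicity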
# In short: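 HCT-116 p53-bla cells (4000/well) rested 5 h at 37C, then received compounds in DMSO (217-fold dilution) for 16 h at 37C, 5% CO2. After the CCF4 read, CellTiter-Glo was added; ATP luminescence was read after 30 min at room temperature.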
# [2] = biological target: Cellular tumor antigen p53 (Homo sapiens) (UniProt P04637); test: TOX21_p53_BLA_p5_ratio: Tox21 HCT-116 p53 Agonism Beta-lactamase Assay, Ratio, Phase 5 (AID 2283599)
# Cellular tumor antigen p53 (Homo sapiens), sequence (P04637 whole entry, looked up): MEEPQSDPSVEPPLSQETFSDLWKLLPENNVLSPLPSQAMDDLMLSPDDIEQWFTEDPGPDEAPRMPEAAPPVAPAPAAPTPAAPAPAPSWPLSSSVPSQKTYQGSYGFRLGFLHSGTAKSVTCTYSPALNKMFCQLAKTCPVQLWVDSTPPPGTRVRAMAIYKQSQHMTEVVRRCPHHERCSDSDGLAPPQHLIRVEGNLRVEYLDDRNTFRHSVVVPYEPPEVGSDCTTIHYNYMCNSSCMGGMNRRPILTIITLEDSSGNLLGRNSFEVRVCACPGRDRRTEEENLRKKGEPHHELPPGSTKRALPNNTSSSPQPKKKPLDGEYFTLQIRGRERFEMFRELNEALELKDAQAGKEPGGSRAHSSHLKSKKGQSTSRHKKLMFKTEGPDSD
# In short: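 HCT-116 cells carrying a p53-inducible beta-lactamase reporter were seeded at 4000 cells/well and dosed after 5 h with compound in DMSO (217-fold dilution). After 16 h at 37C, CCF4-AM substrate was added for 2 h, and the 460/530 nm emission ratio was scored as gain-of-signal versus DMSO.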
# [3] = TOX21_p53_BLA_p5_viability: Viability Assessment in the Tox21 HCT-116 p53 Agonism Beta-lactamase Assay, Phase 5 (AID 2283600)
# In short: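 Cells were plated at 4000/well, rested 5 h at 37C, then given compounds in DMSO (217-fold dilution) for 16 h at 37C, 5% CO2. Following the CCF4-AM beta-lactamase read, CellTiter-Glo was added and luminescence was read after 30 min at room temperature.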
# [4] = biological target: Cellular tumor antigen p53 (Homo sapiens) (UniProt P04637); test: TOX21_p53_BLA_p4_ratio: Tox21 HCT-116 p53 Agonism Beta-lactamase Assay, Ratio, Phase 4 (AID 2283601)
# In short: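 HCT116 cells carrying an inducible beta-lactamase reporter were plated at 4000 cells/well, rested 5 h, then exposed to compounds in DMSO (217-fold dilution) for 16 h at 37C. CCF4-AM substrate was loaded 2 h at room temperature; 460/530 nm emission ratio scored gain-of-signal versus DMSO.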
# [5] = biological target: Cellular tumor antigen p53 (Homo sapiens) (UniProt P04637); test: TOX21_p53_BLA_p2_ratio: Tox21 HCT-116 p53 Agonism Beta-lactamase Assay, Ratio, Phase 2 (AID 2283592)
# In short: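 HCT116 cells carrying a p53-responsive beta-lactamase reporter were plated, incubated 5 h at 37C, then dosed with compounds in DMSO (217-fold dilution) for 16 h. CCF4-AM substrate was added for 2 h at room temperature; the 460/530 nm emission ratio gave gain-of-signal activity relative to DMSO.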
# [6] = TOX21_p53_BLA_p3_viability: Viability Assessment in the Tox21 HCT-116 p53 Agonism Beta-lactamase Assay, Phase 3 (AID 2283593);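 further: cells exposed to compound for 16 h before reading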
# In short: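 HCT-116 cells (4000/well) rested 5 h at 37C, then got DMSO compounds by pin tool (217-fold dilution) for 16 h at 37C, 5% CO2. After the bla read, CellTiter-Glo was added and luminescence read at 30 min, room temperature.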
# [7] = biological target: Cellular tumor antigen p53 (Homo sapiens) (UniProt P04637); test: TOX21_p53_BLA_p3_ratio: Tox21 HCT-116 p53 Agonism Beta-lactamase Assay, Ratio, Phase 3 (AID 2283596)
# In short: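 HCT116 p53-bla cells (4000/well) given compound in DMSO (217-fold dilution) after 5 h, incubated 16 h at 37C. CCF4-AM substrate 2 h at room temperature; 460/530 nm emission ratio, gain fitted against DMSO.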
structure (smiles),measurement,setting,value
OC[C@H]1O[C@@H](O[C@@H]2[C@@H](CO)O[C@](O)(CO)[C@H]2O)[C@H](O)[C@@H](O)[C@H]1O,outcome,[1],inactive
same,outcome,[2],inactive
same,outcome,[3],inactive
same,outcome,[4],inactive
Oc1ccc(-c2ccc(O)cc2)cc1,outcome,[1],inactive
same,outcome,[2],inactive
same,outcome,[3],inactive
same,AC50,[4],46.8 µM (active)
NS(=O)(=O)c1cc(C(=O)O)cc(N2CCCC2)c1Oc1ccccc1,outcome,[1],inactive
same,outcome,[3],inactive
same,outcome,[4],inactive
CCC(C)(C)C(=O)O,outcome,[1],inactive
same,outcome,[3],inactive
same,outcome,[4],inactive
COc1cc2c(cc1O)CCN[C@]21CS[C@@H]2c3c(OC(C)=O)c(C)c4c(c3[C@H](COC1=O)N1[C@@H]2[C@H]2c3c(cc(C)c(OC)c3O)C[C@@H]([C@@H]1O)N2C)OCO4,AC50,[5],0.00174 µM (active)
same,outcome,[5],inactive
CCOC(=O)CC(C)=O,outcome,[1],inactive
same,outcome,[3],inactive
C[Si](C)(C)Cl,outcome,[1],inactive
same,outcome,[4],inactive
CCCC(=O)Nc1c(I)cc(I)c(CC(CC)C(=O)O)c1I (stereo unspecified),outcome,[5],inactive
O=C(O)c1ccc(Cl)cc1Cl,outcome,[1],inactive
same,outcome,[2],inactive
same,outcome,[4],inactive
CC(C)(C)C1(O)CCN2CC3c4ccccc4CCc4cccc(c43)C2C1 (stereo unspecified),outcome,[5],inactive
CC(CO)(CO)CO,outcome,[1],inactive
same,outcome,[3],inactive
same,outcome,[4],inactive
CC(C)CC(O)CC(C)C,outcome,[1],inactive
same,outcome,[3],inactive
COC(=O)CCCCC(=O)O,outcome,[5],inactive
same,outcome,[6],inactive
same,outcome,[7],inactive
CC(=O)O[C@H]1C[C@@H]2CC[C@@H]3[C@H](CC[C@@]4(C)[C@H]3C[C@H](N3CC[N+](C)(C)CC3)[C@@H]4OC(C)=O)[C@@]2(C)C[C@@H]1N1CC[N+](C)(C)CC1,outcome,[1],inactive
same,outcome,[2],inactive
same,outcome,[4],inactive
C[C@@H](CN(C)C)CN1c2ccccc2Sc2ccccc21,outcome,[1],inactive
same,outcome,[2],inactive
same,outcome,[4],inactive
CCC(O)C(C)(C)C (stereo unspecified),outcome,[1],inactive
same,outcome,[2],inactive
same,outcome,[3],inactive
same,outcome,[4],inactive
CCCCCCCCCC#N,outcome,[1],inactive
same,outcome,[2],inactive
same,outcome,[4],inactive
CSSc1ccoc1C,outcome,[5],inactive
same,outcome,[6],inactive
same,AC50,[7],40.4 µM (active)
COC(=O)C(CN)c1c[nH]c2ccc(OC)cc12 (stereo unspecified),outcome,[1],inactive
same,outcome,[2],inactive
same,outcome,[3],inactive
same,outcome,[4],inactive
CCCCC(=O)N(C)C,outcome,[1],inactive
same,outcome,[2],inactive
same,outcome,[4],inactive
